From PubChem BioAssay
Active and inactive are the calls of the source. Unless noted, the rule behind the calls is not given here.

Assays:
[1] = test system: Wnt5a (protein binding on small-molecule microarray); assay: small molecules binding Wnt5a protein – biophysical, small-molecule microarray, 635/667 nm fluorescence, primary screen (AID 1142); details: 635 nm fluorescence, higher = more signal;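 note: fluorescence read at 667 nm with signal to noise per printed feature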
[2] = ATP-based viability of Huh7 replicon cells – cell-based, CellTiter-Glo luminescence, basal, 48 h, cytotoxicity control for HCV replication inhibitor project, primary screen (AID 1143); details: higher = more signal, called active from +8 up or from −8 down;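 note: Huh7 hepatoma cells carrying a hepatitis C replication reporter with no stimulus; test concentration not given here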
[3] = Pseudomonas biofilm growth suppression – PAO1 strain, BacTiter-Glo luminescence, LB-PBS, primary screen (AID 1144); details: P. aeruginosa PAO1 biofilm, 12 h, higher = more signal
[4] = basal CRE-LacZ reporter activity in PC12 – cell-based, unstimulated, primary screen (AID 1145); details: no forskolin, luminescence, 4.5 h, higher = more signal, called active from +8 up or from −8 down
[5] = forskolin-driven CRE-LacZ activity in PC12 – cell-based, CRE-LacZ reporter, forskolin-stimulated, primary screen (AID 1146); details: luminescence, 4.5 h, higher = more signal, called active from +8 up or from −8 down;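 note: PC12 cells with 6xCRE LacZ reporter stimulated by forskolin 10 µM; beta-galactosidase reporter signal reflecting CREB driven transcription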
[6] = biological target: Streptavidin (Streptomyces avidinii) (UniProt P22629); assay: compounds binding control protein streptavidin – biophysical, small-molecule microarray, 635/667 nm fluorescence, artefact control for SMM compound annotation, primary screen (AID 1147); details: higher = more signal;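 note: signal reflects streptavidin binding to arrayed compounds as a control protein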
[7] = probe aInhba binding on compound microarray – biochemical, small-molecule microarray, 635/667 nm fluorescence, primary screen (AID 1148); details: higher = more signal;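 note: score merges 667nm spot fluorescence with signal-to-noise for antibody binding to printed compounds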
Torsin-1A (Homo sapiens) [8] = biological target: Torsin-1A (Homo sapiens) (UniProt O14656); assay: TOR1A wild-type binding on microarray – cell lysate, small-molecule microarray, lysate, 635/667 nm, primary screen (AID 1149); details: COS7 hTOR1A-WT lysate, 635 nm fluorescence, higher = more signal
Torsin-1A (Homo sapiens) [9] = biological target: Torsin-1A (Homo sapiens) (UniProt O14656); assay: torsin A mutant lysate binding on microarrays – cell lysate, small-molecule microarray, COS7 lysate, 635/667 nm fluorescence, primary screen (AID 1150); details: COS7 hTOR1A mutant lysate, 635 nm fluorescence, higher = more signal;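 note: score pools 667 nm emission and signal to noise measuring lysate protein binding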
[10] = test system: Sonic hedgehog protein (Shh); assay: Sonic hedgehog microarray binding compounds – biochemical, small-molecule microarray, 635/667 nm fluorescence, primary screen (AID 1151); details: 635 nm fluorescence, higher = more signal;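 note: Shh protein binding to compounds spotted on small-molecule microarray slides; score combines spot fluorescence intensity with signal-to-noise across triplicate slides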
[11] = optical density shifts of acrAB sulA E. coli – strain DRC41, OD650, 48 h, E. coli filamentation inducer project, primary screen (AID 1152); details: higher = more signal, called active from +8 up or from −8 down;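 note: E. coli MC1000 strain DRC41 lacking acrAB efflux pump and sulA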
[12] = probe aLefty1 binding on compound microarray – biochemical, small-molecule microarray, 635/667 nm fluorescence, primary screen (AID 1153); details: higher = more signal;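 note: score merges spot fluorescence with signal-to-noise ratio from the scanned slide images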
[13] = plasmodial surface anion channel blockers, osmotic lysis – cell-based, P. falciparum Indochina, OD700, 1 h, primary screen (AID 1154); details: P. falciparum Indochina infected RBC osmotic lysis, higher = more signal, called active from +8 up or from −8 down
[14] = plasmodial surface anion channel blockers, osmotic lysis – cell-based, P. falciparum Indochina, OD700, 2 h, primary screen (AID 1155);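 note: lysis reports solute entry through the parasite surface anion channel PSAC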; details: P. falciparum Indochina infected erythrocytes, higher = more signal, called active from +8 up or from −8 down
[15] = changes in parasitized red cell lysis, either direction – P. falciparum Indochina, OD700, 3 h, PSAC antagonist project, primary screen (AID 1156); details: P. falciparum-infected erythrocytes, osmotic lysis, higher = more signal, called active from +8 up or from −8 down
[16] = plasmodial surface anion channel blockers, osmotic lysis – cell-based, P. falciparum Indochina, OD700, 18 h, primary screen (AID 1157); details: P. falciparum Indochina infected erythrocytes, osmotic lysis OD700, 18 h; higher = more signal, called active from +8 up or from −8 down
[17] = S6 kinase pathway phospho-S6 level changes – cell-based, A549, cytoblot, luminescence, serum-stimulated, primary screen (AID 1158); details: 5 h, higher = more signal;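 note: serum-stimulated A549 lung adenocarcinoma cells; signal is phosphorylated S6 detected by cytoblot immunostaining with HRP secondary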
[18] = biological target: NADPH oxidase 2 (Homo sapiens) (UniProt P04839); assay: compounds shifting NOX2 Amplex Red fluorescence – cell-based, HEK293-NOX2, PMA-stimulated, NOX inhibitor project, primary screen (AID 1159); details: 45 min, higher = more signal, called active from +8 up or from −8 down; note: test concentration not given here
[19] = biological target: NADPH oxidase 4 (Homo sapiens) (UniProt Q9NPH5); assay: compounds shifting NOX4 Amplex Red fluorescence – cell-based, HEK293-NOX4, tetracycline-induced, NOX inhibitor project, primary screen (AID 1160); details: HEK293-NOX4, Amplex Red H2O2 fluorescence, 45 min; higher = more signal, called active from +8 up or from −8 down
[20] = biological target: NADPH oxidase 5 (Homo sapiens) (UniProt Q96PH1); assay: compounds shifting NOX5 Amplex Red fluorescence – cell-based, HEK293-NOX5, NOX inhibitor project, primary screen (AID 1161); details: HEK293-NOX5, ionomycin, 45 min, higher = more signal
Sequence of NADPH oxidase 5 (Homo sapiens) (Q96PH1 whole entry, looked up): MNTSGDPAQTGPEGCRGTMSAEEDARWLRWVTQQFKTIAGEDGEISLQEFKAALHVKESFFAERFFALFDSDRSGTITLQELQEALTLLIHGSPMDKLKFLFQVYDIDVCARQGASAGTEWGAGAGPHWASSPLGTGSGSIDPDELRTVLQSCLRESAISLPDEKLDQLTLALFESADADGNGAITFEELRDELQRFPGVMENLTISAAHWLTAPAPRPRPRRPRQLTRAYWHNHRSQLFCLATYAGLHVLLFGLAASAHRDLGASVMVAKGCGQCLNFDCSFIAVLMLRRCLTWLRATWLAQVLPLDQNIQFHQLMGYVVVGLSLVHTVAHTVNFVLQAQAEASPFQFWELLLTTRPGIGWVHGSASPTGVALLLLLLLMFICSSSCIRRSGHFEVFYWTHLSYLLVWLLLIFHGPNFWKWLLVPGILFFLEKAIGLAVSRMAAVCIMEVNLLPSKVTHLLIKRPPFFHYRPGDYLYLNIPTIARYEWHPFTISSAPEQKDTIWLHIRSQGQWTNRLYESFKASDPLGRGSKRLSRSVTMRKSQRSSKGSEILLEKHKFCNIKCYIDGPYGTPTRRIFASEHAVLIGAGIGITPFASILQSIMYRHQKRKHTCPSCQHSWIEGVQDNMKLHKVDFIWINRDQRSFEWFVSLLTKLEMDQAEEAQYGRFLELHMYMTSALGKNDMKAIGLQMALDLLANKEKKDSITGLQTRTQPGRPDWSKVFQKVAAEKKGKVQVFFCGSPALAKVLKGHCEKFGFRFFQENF

Sequence of NADPH oxidase 4 (Homo sapiens) (Q9NPH5 whole entry, looked up): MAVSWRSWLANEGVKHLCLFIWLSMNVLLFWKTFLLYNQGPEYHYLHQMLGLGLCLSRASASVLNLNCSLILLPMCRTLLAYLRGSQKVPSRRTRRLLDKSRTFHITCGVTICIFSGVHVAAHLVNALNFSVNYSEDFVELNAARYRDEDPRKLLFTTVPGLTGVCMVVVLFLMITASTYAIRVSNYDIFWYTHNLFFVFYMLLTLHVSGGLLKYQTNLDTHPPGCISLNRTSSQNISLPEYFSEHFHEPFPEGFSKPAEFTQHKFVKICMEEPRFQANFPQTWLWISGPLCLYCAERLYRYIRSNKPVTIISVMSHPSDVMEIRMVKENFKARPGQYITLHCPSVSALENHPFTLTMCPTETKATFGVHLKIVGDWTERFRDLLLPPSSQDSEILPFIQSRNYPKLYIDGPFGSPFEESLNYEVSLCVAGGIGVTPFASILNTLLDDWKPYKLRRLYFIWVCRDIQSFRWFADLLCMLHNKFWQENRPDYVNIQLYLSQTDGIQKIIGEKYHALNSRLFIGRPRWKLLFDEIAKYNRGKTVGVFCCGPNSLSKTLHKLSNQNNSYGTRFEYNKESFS
Sequence of NADPH oxidase 2 (Homo sapiens) (P04839 whole entry, looked up): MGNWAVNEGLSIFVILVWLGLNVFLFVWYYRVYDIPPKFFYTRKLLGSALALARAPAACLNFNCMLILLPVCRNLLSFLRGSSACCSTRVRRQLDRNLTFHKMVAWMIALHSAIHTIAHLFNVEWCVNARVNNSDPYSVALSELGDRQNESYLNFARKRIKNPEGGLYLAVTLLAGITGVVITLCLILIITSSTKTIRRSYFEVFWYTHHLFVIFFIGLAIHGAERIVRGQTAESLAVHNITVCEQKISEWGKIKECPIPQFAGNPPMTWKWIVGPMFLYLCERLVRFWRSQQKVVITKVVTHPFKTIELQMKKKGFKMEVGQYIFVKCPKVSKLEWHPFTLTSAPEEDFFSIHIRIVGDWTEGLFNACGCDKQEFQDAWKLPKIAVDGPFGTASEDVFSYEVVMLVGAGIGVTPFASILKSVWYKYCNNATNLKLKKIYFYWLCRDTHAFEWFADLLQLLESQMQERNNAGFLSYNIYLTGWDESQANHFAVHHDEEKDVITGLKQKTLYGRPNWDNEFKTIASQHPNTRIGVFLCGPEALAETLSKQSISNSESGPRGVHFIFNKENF
Sequence of Torsin-1A (Homo sapiens) (O14656 whole entry, looked up): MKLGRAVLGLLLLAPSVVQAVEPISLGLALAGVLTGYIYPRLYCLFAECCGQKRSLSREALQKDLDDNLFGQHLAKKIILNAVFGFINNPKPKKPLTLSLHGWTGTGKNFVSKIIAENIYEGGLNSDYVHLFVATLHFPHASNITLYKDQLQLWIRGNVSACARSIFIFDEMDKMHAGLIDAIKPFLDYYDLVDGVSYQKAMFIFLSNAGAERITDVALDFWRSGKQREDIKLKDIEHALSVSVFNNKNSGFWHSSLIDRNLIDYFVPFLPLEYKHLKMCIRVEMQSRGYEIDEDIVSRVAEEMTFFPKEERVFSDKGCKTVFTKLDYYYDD
Sequence of Streptavidin (Streptomyces avidinii) (P22629 whole entry, looked up): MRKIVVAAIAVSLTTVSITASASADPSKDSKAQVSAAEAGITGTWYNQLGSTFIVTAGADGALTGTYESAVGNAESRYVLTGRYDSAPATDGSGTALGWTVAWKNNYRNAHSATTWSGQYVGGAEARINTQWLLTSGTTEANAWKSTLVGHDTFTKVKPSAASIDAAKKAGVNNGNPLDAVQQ

SMILES	composite z-score [1]	z-score [2]	z-score [3]	z-score [4]	z-score [5]	composite z-score [6]	composite z-score [7]	composite z-score (Torsin-1A (Homo sapiens) [8])	composite z-score (Torsin-1A (Homo sapiens) [9])	composite z-score [10]	z-score [11]	composite z-score [12]	z-score [13]	z-score [14]	z-score [15]	z-score [16]	z-score [17]	z-score [18]	z-score [19]	z-score [20]
CCOC(=O)C[C@H]1[C@H](OC(=O)Cc2ccc3c(c2)OCO3)[C@@H](NC(=O)Cc2ccc(OC)cc2)c2cc(OCCCO)ccc2N1C(=O)c1ccc2ccccc2n1	-0.223	-0.823 (inactive)	-0.687 (inactive)	10.1 (active)	-1.24 (inactive)	0.0739	-0.0547	0.183	0.714	0.492	2.96 (inactive)	0.0889	3.63 (inactive)	-0.486 (inactive)	-1.03 (inactive)	-1.01 (inactive)	1.29	-1.03 (inactive)	1.04 (inactive)	1.05
CO[C@]12C=C(Br)[C@@H](C[C@@H]1c1cccc(C)c1)[C@@]1(CO1)C2=O	-0.161	-0.795 (inactive)	-0.863 (inactive)	0.223 (inactive)	5.27 (inactive)	-0.433	-0.154	-0.436	-0.407	0.841	-0.009 (inactive)	-0.0035	-0.219 (inactive)	-0.119 (inactive)	0.442 (inactive)	-0.382 (inactive)	0.149	-0.356 (inactive)	0.539 (inactive)	-0.588
CCCCCCc1nc(C2CC2)cc2c1[Si](C(C)C)(C(C)C)OC2	-0.306	-2.44 (inactive)	-0.486 (inactive)	1.59 (inactive)	0.997 (inactive)	0.312	-0.261	-0.522	-0.751	-0.694	-0.611 (inactive)	-0.0559	0.834 (inactive)	-0.225 (inactive)	0.981 (inactive)	-1.13 (inactive)	0.259	-6.34 (inactive)	-2.12 (inactive)	-4.98
O=C1N(Cc2ccccc2)c2ccccc2[C@@H]2OC(c3ccc(OCCCO)cc3)=N[C@]12Cc1ccccc1	-0.0069	-4.55 (inactive)	-0.236 (inactive)	1.37 (inactive)	-1.64 (inactive)	0.89	-0.0332	0.378	0.534	0.809	0.65 (inactive)	-0.0896	29.4 (active)	26.1 (active)	4.66 (inactive)	2.38 (inactive)	0.724	-1.08 (inactive)	-0.653 (inactive)	-2.11
C=CCOC(=O)[C@H]1[C@@H]2C(=O)O[C@@H](c3ccccc3)[C@@H](c3ccccc3)N2[C@@H](c2ccc(OCCOC(=O)[C@@H]3C[C@@H]4C(=O)N[C@@H](CCCCN(C)C)C(=O)N4[C@@H]3c3ccc(O)cc3)cc2)[C@]12C(=O)Nc1ccccc12	0.261	-0.0273 (inactive)	0.283 (inactive)	0.411 (inactive)	0.739 (inactive)	-0.245	-0.0468	0.756	0.73	1.96	-1.53 (inactive)	-0.0873	0.0625 (inactive)	0.249 (inactive)	3.35 (inactive)	0.251 (inactive)	-0.444	2.51 (inactive)	0.874 (inactive)	0.391
O=C1OCC=C[C@H]2OC34C=CCN(Cc5ccccc5)C(=O)[C@H]3N(CCCCCCO)C(=O)[C@@H]4[C@@H]12 (stereo not given in full)	-0.495	-0.203 (inactive)	-0.955 (inactive)	-1.18 (inactive)	-0.185 (inactive)	-0.447	-0.238	1.6	1.29	-0.289	2.56 (inactive)	-0.152	0.987 (inactive)	-0.567 (inactive)	-0.368 (inactive)	-0.924 (inactive)	1.02	1.22 (inactive)	-0.272 (inactive)	1.87
[N-]=[N+]=NCc1ccccc1C[C@@]1(C(=O)N2CCCCC2)N=C(c2ccc(OCCCO)cc2)O[C@@H]1c1ccccc1	0.462	-4.99 (inactive)	0.914 (inactive)	-0.552 (inactive)	0.886 (inactive)	0.325	0.159	-0.0373	0.601	-0.762	-0.184 (inactive)	0.0323	25.2 (active)	14.3 (active)	2.13 (inactive)	2.51 (inactive)	0.893	-2.02 (inactive)	-0.495 (inactive)	-1.49
COC(=O)[C@@]1(Cc2ccc(F)cc2)[C@H]2c3cc(C(=O)N(C)C)n(CCc4ccc(O)c(OC)c4)c3C[C@H]2CN1C(=O)c1ccccc1	2.23	0.462 (inactive)	-0.0301 (inactive)	0.783 (inactive)	0.15 (inactive)	0.637	1.62	0.334	0.234	-0.804	-1.22 (inactive)	1.63	-0.951 (inactive)	0.236 (inactive)	-0.722 (inactive)	0.667 (inactive)	-0.824	-0.0241 (inactive)	-0.627 (inactive)	-0.245
CCOC(=O)C[C@H]1[C@H](OC(=O)c2cc3ccccc3oc2=O)[C@@H](NC(=O)c2ccc(-c3ccccc3)cc2)c2cc(OCCCO)ccc2N1C(=O)c1ccccc1	0.624	-2.84 (inactive)	1.02 (inactive)	5.66 (inactive)	-0.818 (inactive)	0.509	0.027	1.4	-0.0812	1.87	1.27 (inactive)	0.0839	0.697 (inactive)	-1.44 (inactive)	-0.249 (inactive)	-2.22 (inactive)	0.683	-1.47 (inactive)	0.178 (inactive)	0.748
CC(C)C[C@@H]1NC(=O)[C@@H]2C[C@H](C(=O)NCCCCCN)[C@H](c3ccc(O)cc3)N2C1=O	0.329	-0.079 (inactive)	-0.422 (inactive)	0.411 (inactive)	0.437 (inactive)	1.01	-0.171	0.457	0.465	2.04	-0.899 (inactive)	-0.463	0.932 (inactive)	-0.0263 (inactive)	-0.302 (inactive)	0.0068 (inactive)	-0.928	-0.125 (inactive)	-1.36 (inactive)	0.553
OCCCC1=CC(c2ccc(CN3CCCC3)cc2)N(Cc2sc3ccccc3c2Cl)CC1 (stereo not given)	0.774	-2.99 (inactive)	0.00672 (inactive)	0.96 (inactive)	-0.134 (inactive)	0.37	0.0633	0.598	0.842	1.46	-1.6 (inactive)	0.527	7.15 (inactive)	1.29 (inactive)	0.314 (inactive)	1.19 (inactive)	-0.319	-5.42 (inactive)	-2.03 (inactive)	-2.27
O[C@@H](Cc1ccccc1)[C@@H](/C=C/C1CC1)N(CC#Cc1ccccc1)Cc1cccc(Cl)c1	-0.501	-1.09 (inactive)	-0.94 (inactive)	2.04 (inactive)	-0.295 (inactive)	-0.679	-0.302	-0.662	-0.976	-1.03	1.96 (inactive)	0.161	1.49 (inactive)	0.761 (inactive)	0.124 (inactive)	0.23 (inactive)	0.715	0.166 (inactive)	0.727 (inactive)	-0.406
C=CCNC(=O)[C@H]1[C@@H]2C(=O)O[C@@H](c3ccccc3)[C@@H](c3ccccc3)N2[C@@H](c2ccc(O)cc2)[C@]12C(=O)N(C(=O)OCCOC)c1ccccc12	0.381	-2.03 (inactive)	0.309 (inactive)	0.128 (inactive)	5.62 (inactive)	-0.0654	0.122	0.265	1.02	1.11	-0.0476 (inactive)	-0.514	1.97 (inactive)	0.481 (inactive)	1.77 (inactive)	0.148 (inactive)	-0.233	0.974 (inactive)	-0.168 (inactive)	0.605
[N-]=[N+]=Nc1ccccc1C[C@]1(C(N)=O)N=C(c2ccc(OCCCO)cc2)O[C@H]1c1ccccc1N=[N+]=[N-]	0.611	-4.95 (inactive)	-0.783 (inactive)	1.6 (inactive)	-1.25 (inactive)	1.22	0.189	0.747	0.986	-0.191	-0.254 (inactive)	0.237	28.5 (active)	23.5 (active)	1.87 (inactive)	1.16 (inactive)	1.14	-4.36 (inactive)	-2.16 (inactive)	-2.52
C=CCOC(=O)[C@H]1[C@@H]2C(=O)O[C@@H](c3ccccc3)[C@@H](c3ccccc3)N2[C@@H](c2ccc(OCCOC(=O)[C@@H]3C[C@@H]4C(=O)N5CCC[C@H]5C(=O)N4[C@@H]3c3ccc(O)cc3)cc2)[C@]12C(=O)Nc1ccc(I)cc12	0.269	-0.648 (inactive)	-0.42 (inactive)	0.423 (inactive)	0.016 (inactive)	0.107	0.177	0.655	0.504	1.72	-0.695 (inactive)	0.293	1.81 (inactive)	1.74 (inactive)	0.836 (inactive)	0.889 (inactive)	-0.597	1.47 (inactive)	0.482 (inactive)	0.186
